# Test results taken from the supplement of paper PMC11417369.
# Over roughly 25,000 sequences, “ln(normalized median fluorescence intensity)” has its median near 9.3; the highest 2% begin near 10. Shown is part of a subset that was picked to be rich in the highest values.
# System: PF3D7_0420300 AP2 domain 1 (GST-tagged)
# Assay: gcPBM binding intensity (ln(normalized median fluorescence intensity)); higher = stronger DNA binding
# Method in brief: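 Binding intensity values are the highest Masliner-normalised natural-log median intensity among replicate spots of either probe orientation. The binding step lasted 1 h in 1× PBS with 1% milk, 0.2 mg/ml BSA, 0.5% salmon testes DNA and 0.03% Triton X-100, using GST-tagged P. falciparum DNA-binding domains expressed in E. coli on an Agilent 4 × 180k array of primer-extended double-stranded 36-bp intergenic genomic probes plus negative controls. Alexa488 anti-GST antibody and a 488 nm scan detected bound protein.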
row,Sequence,gcPBM binding intensity (ln)
1,ACTTGTAAGAAACACACACACACACCCATATATATA [CACACA_site796],10.4
2,ATAATACACAAGCACACACACACACGGATATTTATA [CACACA_site6714],10.3
3,AAAAAAAAAAAACACACACACAAAAAAAAATATATA [CACACA_site1105],10.1
4,TAAACACCCATATAAACACACATACATACATACATA [CACACA_site5383],9.7
5,AAGAAATATTTATACACACACACAAACATATATATA [CACACA_site1912],10.2
6,AATATACATAACAAGGTGCAAAAAATATTGTTCATA [GTGCAC_site9499],9.5
7,TATACCTATAAATACACACACATATAAATAAATATA [CACACA_site6153],9.99
8,TATATATGTATCATTACACACATGTATACTTATTTG [CACACA_site4138],9.71
9,TATAAATAAATATACACACACACATATAAATATGTA [CACACA_site6504],10.1
10,TATGCAAGGAACCACACACACACACGGAAATGTATA [CACACA_site6490],10.2
11,CACATACAGACATACACACATACACATATACGCATA [CACACA_site1745],9.86
12,AAAAAAATAACAAAAGTGCATTTTTATGAGTTATCT,9.2
13,CAACATTTGAAACACACACACATACAAACAAACAAA [CACACA_site3306],10.2
14,CCCATTTTGACAAAAAGTACAAGTTCAGGTTTTATA [XGTACX_site1532],9.22
15,ATCAAAAGAAAACACACACACATACATATATATATA [CACACA_site3795],10.1
16,TTTATTAATAGACACACACACACACGCAAAATAAAA [CACACA_site6255],10.2
17,ATATATAAAATTATATGTACATATATCTATTTATAA [XGTACX_site3713],9.04
18,TGGGAGCACAGACACACACACACACCGATATATATA [CACACA_site8001],10.2
19,TTTTTCTGTTCTTTTTGTACTTAAATATATTTATTT [XGTACX_site5658],9.57
20,AAAAAAAAAAAAAAAACACACACATATATATATATA [CACACA_site8571],9.51
21,GTAGAGCATAATAAAACACACACATACATACATATA [CACACA_site8217],9.84
22,TATTTATTTTTTTTTGTGCACTTAATATAATCTTAC,9.24
23,TATACACCCGGACACACACACATATATATATATATA [CACACA_site5030],9.94

row,Sequence,gcPBM binding intensity (ln)
1,AAAACACGCGGACACACACACACACGCCCACATATA [CACACA_site7105],10.4
2,TGTCATGATACATACACACACATACCCATACCCATA [CACACA_site5211],9.88
3,AAATATAAATGGTAATACACATACACACACACATAC [XGTACX_negctrl_site459],10.2
4,AATTAACCGTGACACACACACATATAAATATAAATA [CACACA_site7790],9.86
5,TGTTCTTTGTTCAGCGCATGTAAAATAAAATAAAAT [TGCATGCA_site629],9.04
6,AGCTATAATAAATATACACACATATATAAATATGTA [CACACA_site6583],9.37
7,GCCTATATGTTTAGTTGTACTCCTAATATTATTTGT [XGTACX_site6060],9.75
8,TAATTATGCCAACACACACACACACCCAACTAAAAA [CACACA_site8823],10.2
9,GTTTGTATGTCCAAATGTACATATGATTTTATGAAA [XGTACX_site6595],9.2
10,AAAGAATAATTAAATACACACATATTGCAGTAAAAA [CACACA_site7201],9.69
11,TTATAAAATAAACTTACACACATGAAATATTATATT [CACACA_site1945],9.49
12,AAAAAAAAAAAAAATACACACACACCGATATATATA [CACACA_site8142],10.1
13,TTTCTTATTTTTTTCACACACTAAACATTTCAAATG [CACACA_site5259],9.35
14,ACATATACAAAACACACACACAACGTTTTAATAAAT [CACACA_site1979],10.1
15,AAAAAGAAAAAACTTACACACATATATACACCCATG [CACACA_site8079],10.1
16,TATATATTGCCCTTCACACACACACCGATATATATA [CACACA_site5390],10.2
17,ATAAATAAATAAAAGCGTACATATATATAAAATATA [XGTACX_site8107],9.39
18,GTACCTATTTCATACACACACACACGCAAACAAACA [CACACA_site6590],10.3
19,TATATATATATATAAACACACATAAATATAAATATA [CACACA_site1121],9.6
20,ATAGTAATAGAATGATTGCACTTAAATTTTCCCTCT,9.19
21,TATATACAGAAACACACACACACATATATATATATA [CACACA_site2247],10.1
22,TAAATATATATATACACACACACCAAAGCAATAGAT [CACACA_site2940],10.3
23,TGATTCATTGATAAGGGTACATTTATAATTATGATA [XGTACX_site6319],9.02

row,Sequence,gcPBM binding intensity (ln)
1,TTTCTTATATAAGTGTACTAAAATATATATATGCAA [GTGCAC_negctrl_site546],9
2,ATGGTAGTGATTAAAAGTACACGTAATTGTAAAAAT [XGTACX_site387],9.45
3,GAATAATCCAAACACACACACACACCCGAATAAATA [CACACA_site482],10.2
4,TATTTTCTCTTAAAAAGTACTCATATATACATTTAT [XGTACX_site7748],9.07
5,TATAAATATACACCCACACACATATATAAATAAATA [CACACA_site7717],9.89
6,ATAATCCTTAAACACACACACACACTAATAAATAAA [CACACA_site8052],10.2
7,TTTTTTTCACAAAATACACACAATATATTTTATATC [CACACA_site1138],9.25
8,AAAAAAAAAAGACACACACACACATACACATACATA [CACACA_site7362],10.2
9,TATTACTTGATATATACACACATATAACATAAATGC [CACACA_site7783],9.45
10,TATATATATATAGGTTGTACATTTTGATGTTTACGT [XGTACX_site5503],9.42
11,TTATTATTAAGACACACACACAAAAAAAAAAAAAAA [CACACA_site6805],9.73
12,GAACGAAACTTTCTTACACACATTGAAATTTTTTTC [CACACA_site1779],9.62
13,AAAGAAAAAAAAAACACACACACACCCATTCAATAT [CACACA_site38],10.2
14,ATAATATGAAAACACACACACACACCCAAAAAAAAA [CACACA_site2011],10.2
15,ATTATTACTATATGTGTACACATCAACTGGTTTGAT [CACACA_site5563],9.39
16,TATAAATAAATAGATACACACATATTTATAAATACA [CACACA_site6219],9.56
17,TACCAAAATAGACACACACACAAAATATGTAAATAT [CACACA_site6963],10.2
18,TTCCCATGTAATATTAAACACACACCCATATAACAC [CACACA_site7905],9.76
19,GTAGAAAGAAAAATTAGTACTTAAATATTATAAAAA [XGTACX_site8458],9.11
20,AAAAAAAACAAACACACACACAAATATTTATATATT [CACACA_site436],10.1
21,CCTCATATTATAGACACACACAAAAAAAATAAAAAA [CACACA_site180],9.74
22,GAAATATAATTTATTACACACATTTTAAAAAAATTC [CACACA_site1087],9.26
23,AAATAGATAAACTAAACACACAAAAAAAAAAAAAAT [CACACA_site1179],9.84

row,Sequence,gcPBM binding intensity (ln)
1,AAAATATAATATAATGCACACATAAACAAAAAAAAA [CACACA_site8161],9.78
2,AAAAAAAATTCACACTGTACAAAAGCATAAATAAAC [XGTACX_site5408],9.75
3,ATTTTTATACGTTTTTTTTTTTTTTTTTTTTATTTA [CACACA_negctrl_site1142],9.62
4,GGGGGGAGGGTGAATACACACGTAATAATCATAAAC [CACACA_site8502],10.3
5,AAGAAAAAAATTTATACAAGAATTTTTTATTATTAA [TGCATGCA_negctrl_site587],8.9
6,AAGTACATACATAAAACACACACATATATATATATA [CACACA_site8541],9.59
7,CATGTGTTCTATATTTATGTCTAACTTTTTAATTAA [CACACA_negctrl_site904],9.43
8,TAAATATTATATTTATGTACATAAGTTTTTTTTAAT [XGTACX_site3559],9.08
9,TTATTAACCTAAATTAGTACATATAATATAAAAAAT [XGTACX_site8661],9.18
10,TCAAATTTAATCATAACACACATTCACATATGAATT [CACACA_site3199],9.16
11,ATACATATATATATATGTACATATATTTATATTTAT [XGTACX_site3155],9.21
12,ATTTATATTTGTATTTGTACTTATATTTATATTTAT [XGTACX_site1540],9.64
13,AAGAGAAAAATATATACACACACATAAATATATACA [CACACA_site8573],9.96
14,TATAAATAAAGACACACACACATATAAATAAATATA [CACACA_site7155],10.1
15,TATATATATATTGAAGTGCAAAATACTGTACGTAAT,9.4
16,AATACATATAAAAGTACACACACACCCATATATATA [CACACA_site8220],10.2
17,TATAGAAGCGTTCACACACACACATACATACCCATA [CACACA_site4915],10.3
18,AAAAAGAAAAAAAACACACACAAATATAAATAAATA [CACACA_site1183],9.98
19,AAGGATCACGCACAAACACACATATTTATATTTATA [CACACA_site6405],9.47
20,ATATATATGAAACACACACACAAAAAAAAAAAAAAA [CACACA_site3647],9.69
